# Measured values reported in PubChem BioAssay (Tox21).
# Results filed as inconclusive are left out. A call without a number means that no potency is given here. Activity calls are given as the source filed them. The call rests on the fitted dose curve.
# Biological target: Beta-2 adrenergic receptor (Homo sapiens) (UniProt P07550)
# Assay: Adrenergic beta2 receptor (ADRB2) small molecule antagonists, cell-based qHTS assay (AID 1963592); further: nearly all actives have a fitted effect of over 50% in size; further: potency means the concentration at half of the fitted maximal effect
# Conditions: CHO-ADRB2 cells, isoproterenol-stimulated cAMP HTRF ratio, 0.5 h; series mostly up to 92.4 µM
# Procedure, shortened: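 Cells (CHO, stable ADRB2 overexpression) incubated 18-20hr at 37C; compounds added from DMSO; agonist mix (1nM isoproterenol, 100uM IBMX, 25uM Ro-20-1724) added; 0.5hr RT; d2-cAMP and anti-cAMP-cryptate added; 1hr RT; 665/615 nm read.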
# Chain of Beta-2 adrenergic receptor (Homo sapiens) (P07550 whole entry, looked up): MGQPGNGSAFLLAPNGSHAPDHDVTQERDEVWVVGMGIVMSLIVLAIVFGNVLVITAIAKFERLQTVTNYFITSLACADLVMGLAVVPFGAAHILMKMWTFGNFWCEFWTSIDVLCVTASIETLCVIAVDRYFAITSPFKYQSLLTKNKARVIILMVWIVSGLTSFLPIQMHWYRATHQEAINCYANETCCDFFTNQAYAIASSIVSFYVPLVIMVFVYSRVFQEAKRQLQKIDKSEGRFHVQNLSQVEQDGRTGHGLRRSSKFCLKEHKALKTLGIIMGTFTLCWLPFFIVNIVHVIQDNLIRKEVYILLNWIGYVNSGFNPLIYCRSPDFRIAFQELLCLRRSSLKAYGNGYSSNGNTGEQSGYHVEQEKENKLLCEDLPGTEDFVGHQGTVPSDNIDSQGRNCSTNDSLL
Structure (SMILES),Potency,"activity change, negative = inhibition"
Oc1ccccc1F,inactive,–
NCCCN1CCOCC1,inactive,–
CC(C)OC(=O)c1ccccc1C(=O)OC(C)C,inactive,–
CC1CC(OC(=O)C(O)c2ccccc2)CC(C)(C)N1C (centres undefined),inactive,–
CC(=O)N[C@@H](CCC(=O)O)C(=O)O,inactive,–
CCOc1ccc2nc(S(N)(=O)=O)sc2c1,inactive,–
O=C(O)c1ccc2cc(C(=O)O)ccc2c1,inactive,–
OCCc1ccncc1,inactive,–
CN1C(CSCC(F)(F)F)Nc2cc(Cl)c(S(N)(=O)=O)cc2S1(=O)=O (centres undefined),inactive,–
O=c1cc(O)c(Cl)c[nH]1,inactive,–
N#CCCNCCC#N,inactive,–
CN1CCC(=C2c3ccccc3CCc3cccnc32)CC1,inactive,–
CCO[C@H](Cc1ccc(OCCc2ccc(OS(C)(=O)=O)cc2)cc1)C(=O)O,inactive,–
CC(CC=O)CCCC(C)(C)O (centres undefined),inactive,–
COc1ccc(/C=N/NC(=O)c2ccncc2)cc1OC,inactive,–
C=CCOC(=O)COCCC(C)C,inactive,–
CCOC(=O)CC(=O)c1ccccc1,inactive,–

Structure (SMILES),Potency,"activity change, negative = inhibition"
CCOc1ccccc1OCCN[C@H](C)Cc1ccc(OC)c(S(N)(=O)=O)c1,8.41 µM (active),–
CCCCCCC(C)Nc1ccc(Nc2ccccc2)cc1 (centres undefined),inactive,–
O=C(NS(=O)(=O)/C=C/c1cccs1)c1ccc(F)cc1Br,inactive,–
CCCc1ccc(OC)cc1,inactive,–
CCCCCCC#CC(=O)OC,inactive,–
Cc1ccc(-c2ncc(Cl)cc2-c2ccc(S(C)(=O)=O)cc2)cn1,inactive,–
COC=O,–,14.4% [at 8.39 µM] (inactive)
CCCCCCCCCCO[C@@H]1O[C@H](CO)[C@@H](O)[C@H](O)[C@H]1O,inactive,–
CCN1C=CN(C)C1C (centres undefined),inactive,–
CCCCOC(=O)CCCCC(=O)OCCCC,inactive,–
O=C1[C@@H]2[C@H]3CC[C@H](C3)[C@@H]2C(=O)N1CCCCN1CCN(c2ncccn2)CC1,inactive,–
O=C(O)CNC(=O)c1ccccc1,inactive,–
COC1CCC=CO1 (centres undefined),inactive,–
CCOCCn1c(N2CCCN(C)CC2)nc2ccccc21,inactive,–
COCc1nnc(-c2ccc[n+]([O-])c2)n1-c1c(Cl)c(Cl)cc2[nH]c(=O)c(=O)[nH]c12,inactive,–
CN(C(=O)CN(CCO)CC(=O)N(C)C(C)(C)Cc1ccccc1)C(C)(C)Cc1ccccc1,inactive,–
CN(C)c1ccc(C2(c3ccc(N(C)C)cc3)OC(=O)c3cc(N(C)C)ccc32)cc1,inactive,–

# Biological target: Beta-2 adrenergic receptor (Homo sapiens) (UniProt P07550)
# Assay: Adrenergic beta2 receptor (ADRB2) small molecule agonists, cell-based qHTS assay (AID 1963593);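 further: CHO cells stably overexpressing human ADRB2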
# Conditions: CHO-ADRB2 cells, cAMP HTRF, 30 min; series mostly up to 92.4 µM
# Procedure, shortened: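 CHO cells stably over-expressing ADRB2 were plated overnight at 37C, then dosed with compounds plus a stimulation mix containing 100uM IBMX and 25uM Ro-20-1724 for 0.5hr at room temperature. cAMP was measured by HTRF competition, 1hr.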
row,Structure (SMILES),Potency
1,C=CC(=C)CCCC(C)(C)OC(C)=O,inactive
2,CCOc1ccc2nc(S(N)(=O)=O)sc2c1,inactive
3,O=C(O)c1ccc2cc(C(=O)O)ccc2c1,inactive
4,CN1C(CSCC(F)(F)F)Nc2cc(Cl)c(S(N)(=O)=O)cc2S1(=O)=O (centres undefined),inactive
5,N#CCCNCCC#N,inactive
6,CCOC(=O)CC(=O)c1ccccc1,inactive
7,CCCc1ccc(OC)cc1,inactive
8,CCC1Nc2cc(Cl)c(S(N)(=O)=O)cc2S(=O)(=O)N1 (centres undefined),inactive
9,CCCCOC(=O)CCCCC(=O)OCCCC,inactive
10,O=C1[C@@H]2[C@H]3CC[C@H](C3)[C@@H]2C(=O)N1CCCCN1CCN(c2ncccn2)CC1,inactive
11,O=C(O)CNC(=O)c1ccccc1,inactive
12,CCOCCn1c(N2CCCN(C)CC2)nc2ccccc21,inactive
13,COCc1nnc(-c2ccc[n+]([O-])c2)n1-c1c(Cl)c(Cl)cc2[nH]c(=O)c(=O)[nH]c12,inactive

# Biological target: D(2) dopamine receptor (Homo sapiens) (UniProt P14416)
# Sequence (P14416 whole entry, looked up): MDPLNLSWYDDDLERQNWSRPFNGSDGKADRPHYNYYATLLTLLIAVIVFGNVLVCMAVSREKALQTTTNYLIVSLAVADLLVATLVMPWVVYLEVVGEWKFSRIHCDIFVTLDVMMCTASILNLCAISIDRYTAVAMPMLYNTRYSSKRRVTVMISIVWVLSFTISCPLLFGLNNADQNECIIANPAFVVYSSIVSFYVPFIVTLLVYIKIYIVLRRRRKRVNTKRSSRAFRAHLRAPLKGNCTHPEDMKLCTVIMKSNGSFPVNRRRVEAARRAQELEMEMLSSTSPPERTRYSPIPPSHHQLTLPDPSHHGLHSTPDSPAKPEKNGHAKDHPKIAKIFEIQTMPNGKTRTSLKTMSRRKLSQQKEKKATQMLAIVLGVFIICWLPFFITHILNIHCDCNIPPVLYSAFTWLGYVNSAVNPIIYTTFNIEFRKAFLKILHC
# Assay: Dopamine D2 receptor (DRD2) small molecule agonists, cell-based qHTS assay (AID 1963594); further: nearly all actives have a fitted effect of over 35% in size; further: potency means the concentration at half of the fitted maximal effect
# Conditions: HEK293-DRD2 cAMP HTRF, agonist mode, 30 min; series mostly up to 92.4 µM
# Procedure, shortened: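 cAMP accumulation in DRD2-HEK293 cells measured by HTRF after 1 h detection; compounds added 10 min before NKH477 (200nM […]) forskolin-analogue stimulation, 30 min at room temperature, with Ro20-1724 present at 0.1 mM final.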
Structure (SMILES),Potency,activation
COc1cc(Cl)c(OC)cc1N,inactive,–
NCCCN1CCOCC1,inactive,–
CC(C)OC(=O)c1ccccc1C(=O)OC(C)C,inactive,–
CC1CC(OC(=O)C(O)c2ccccc2)CC(C)(C)N1C (centres undefined),inactive,–
C=CC(=C)CCCC(C)(C)OC(C)=O,inactive,–
CC(=O)N[C@@H](CCC(=O)O)C(=O)O,inactive,–
CC(=O)OCC(=O)[C@H]1CC[C@H]2[C@@H]3CCC4=CC(=O)CC[C@]4(C)[C@H]3CC[C@]12C,inactive,–
CCOc1ccc2nc(S(N)(=O)=O)sc2c1,inactive,–
O=C(O)c1ccc2cc(C(=O)O)ccc2c1,inactive,–
OCCc1ccncc1,inactive,–
CN1C(CSCC(F)(F)F)Nc2cc(Cl)c(S(N)(=O)=O)cc2S1(=O)=O (centres undefined),inactive,–
O=c1cc(O)c(Cl)c[nH]1,inactive,–
N#CCCNCCC#N,inactive,–
CN1CCC(=C2c3ccccc3CCc3cccnc32)CC1,inactive,–
CCO[C@H](Cc1ccc(OCCc2ccc(OS(C)(=O)=O)cc2)cc1)C(=O)O,inactive,–
COc1ccc(/C=N/NC(=O)c2ccncc2)cc1OC,inactive,–

Structure (SMILES),Potency,activation
C=CCOC(=O)COCCC(C)C,inactive,–
CCOC(=O)CC(=O)c1ccccc1,inactive,–
CCCCCCC(C)Nc1ccc(Nc2ccccc2)cc1 (centres undefined),inactive,–
O=C(NS(=O)(=O)/C=C/c1cccs1)c1ccc(F)cc1Br,inactive,–
CCCc1ccc(OC)cc1,inactive,–
COC=O,–,-14.1% [at 8.39 µM] (inactive)
CCCCCCCCCCO[C@@H]1O[C@H](CO)[C@@H](O)[C@H](O)[C@H]1O,inactive,–
CCN1C=CN(C)C1C (centres undefined),inactive,–
CCC1Nc2cc(Cl)c(S(N)(=O)=O)cc2S(=O)(=O)N1 (centres undefined),inactive,–
CCCCOC(=O)CCCCC(=O)OCCCC,inactive,–
O=C1[C@@H]2[C@H]3CC[C@H](C3)[C@@H]2C(=O)N1CCCCN1CCN(c2ncccn2)CC1,0.0944 µM (active),–
O=C(O)CNC(=O)c1ccccc1,inactive,–
CCOCCn1c(N2CCCN(C)CC2)nc2ccccc21,inactive,–
COCc1nnc(-c2ccc[n+]([O-])c2)n1-c1c(Cl)c(Cl)cc2[nH]c(=O)c(=O)[nH]c12,inactive,–
CN(C(=O)CN(CCO)CC(=O)N(C)C(C)(C)Cc1ccccc1)C(C)(C)Cc1ccccc1,inactive,–
CN(C)c1ccc(C2(c3ccc(N(C)C)cc3)OC(=O)c3cc(N(C)C)ccc32)cc1,inactive,–
